These results are taken from the supplement of paper PMC12494721.

Counter-ions that a name gives are not always drawn.

The test system of this assay is Escherichia coli IAI1. Kind of assay: growth (OD595) fold change vs plate DMSO controls (fold change (ratio)); higher = more growth. Conditions: incubation time: 27 h, anaerobic, 37 °C. A digest of the protocol:
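After 27 h at 37 °C under anaerobic conditions, 96-well cultures in mGAM were shaken and read at 595 nm. The readings were blank-subtracted, corrected for compound background using 20 µM compound solutions in water, and converted to OD with a calibration factor of 5. Growth is defined as the fold change over the median of DMSO controls on each plate. Fold changes above 1.5 were set to NA, and each value is the mean of 2 biological replicates.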
Take `CCCSS/C(CCO)=C(/C)N(C=O)Cc1cnc(C)nc1N` [Prosultiamine] (20 µM): the growth was determined as 1.01.
The figure for `CN(C)CCOC(c1ccccc1)c1ccccc1.Cn1c(=O)c2[nH]c(Cl)nc2n(C)c1=O` [Dimenhydrinate] (20 µM) is 0.985; for `CCCCCCCN(CC)CCCC(O)c1ccc(NS(C)(=O)=O)cc1` (centres undefined) [Ibutilide fumarate] (20 µM) it is 1.12; for `Cc1cccc(Nc2ccncc2S(=O)(=O)NC(=O)NC(C)C)c1` [Torsemide] (20 µM) it is 1.07.
To `C=C1c2cccc(O)c2C(O)=C2C(=O)[C@]3(O)C(O)=C(C(N)=O)C(=O)[C@@H](N(C)C)[C@@H]3[C@@H](O)[C@H]12` [Methacycline hydrochloride] (20 µM) belongs 0.0377; to `O=C(O)CNC(=O)C(CS)Cc1ccccc1` (centres undefined) [Thiorphan] (20 µM), 1.02.
The figure for `CCn1cc(C(=O)O)c(=O)c2cc(F)c(N3CCNCC3)nc21` [Enoxacin] (20 µM) is 0.0418; for `Cc1ccc(-c2ncc(Cl)cc2-c2ccc(S(C)(=O)=O)cc2)cn1` [Etoricoxib] (20 µM) it is 1.02; for `CNC(=O)OCc1cccc(COC(=O)NC)n1` [Pyricarbate] (20 µM) it is 1.02.
`N#Cc1cc(NC(=O)C(=O)O)c(Cl)c(NC(=O)C(=O)O)c1` [Lodoxamide] (20 µM): the growth was 1.15.
To `CNC1(C)C2CCC(C2)C1(C)C` (centres undefined) [Mecamylamine hydrochloride] (20 µM) belongs 1.06; to `CCOC(=O)[C@H](CCc1ccccc1)N[C@@H](C)C(=O)N(CC(=O)O)C1Cc2ccccc2C1` [Delapril Hydrochloride] (20 µM), 0.976; to `CN1[C@@H]2CC[C@H]1C[C@@H](OC(c1ccccc1)c1ccccc1)C2` [Benztropine mesylate] (20 µM), 0.99.
To `C[N+]1(CCCCC[N+]2(C)CCCC2)CCCC1` [Pentolinium bitartrate] (20 µM) belongs 0.986; to `CC(=O)Oc1cc(C(F)(F)F)ccc1C(=O)O` [Triflusal] (20 µM), 0.971.
The figure for `COc1ccc2cc(CCC(C)=O)ccc2c1` [Nabumetone] (20 µM) is 0.792; for `CN1C(=O)CC(c2ccccc2)C1=O` (centres undefined) [Phensuximide] (20 µM) it is 1.28; for `CC(N)CCCC(C)(C)O` (centres undefined) [Heptaminol hydrochloride] (20 µM) it is 1.1.
In the case of `CN(C)CCOC(c1ccc(Cl)cc1)c1ccccn1` (centres undefined) [Carbinoxamine maleate salt] (20 µM), the growth was 1.01.
The figure for `C=CCN1CCCC1CNC(=O)c1cc2nn[nH]c2cc1OC` (centres undefined) [Alizapride hydrochloride] (20 µM) is 1.01; for `CC1(C)O[C@@H]2C[C@H]3[C@@H]4C[C@H](F)C5=CC(=O)C=C[C@]5(C)[C@H]4[C@@H](O)C[C@]3(C)[C@]2(C(=O)CO)O1` [Flunisolide] (20 µM) it is 0.993; for `C=CC(N)CCC(=O)O` (centres undefined) [Vigabatrin hydrochloride] (20 µM) it is 1.06.
The figure for `CC(N)C12CC3CC(CC(C3)C1)C2` (centres undefined) [Rimantadine hydrochloride] (20 µM) is 0.975; for `O=C(O)c1cc(-c2ccc(F)cc2F)ccc1O` [Diflunisal] (20 µM) it is 0.978; for `OC[C@H]1O[C@@H](O[C@@H]2[C@@H](CO)OC(O)(CO)[C@H]2O)[C@H](O)[C@@H](O)[C@H]1O` (mixture of isomers) [Lactulose] (50 µM) it is 0.906.
To `COc1ccc2c3c1O[C@H]1C[C@@H](O)C=C[C@@]31CCN(C)C2` [Galanthamine hydrobromide] (20 µM) belongs 1.06; to `O=C(CCNNC(=O)c1ccncc1)NCc1ccccc1` [Nialamide] (20 µM), 0.991; to `CC(C)OC(=O)C(C)(C)Oc1ccc(C(=O)c2ccc(Cl)cc2)cc1` [Fenofibrate] (20 µM), 1.04.
In the case of `Cc1ccc2c(c1)c1c3n2CCNC3CCC1` (centres undefined) [Pirlindole mesylate] (20 µM), the growth was 1.06.
To `CC[N+](C)(C)Cc1ccccc1Br` [Bretylium tosylate] (20 µM) belongs 1.02; to `COC(=O)[C@H](Cc1ccccc1)NC(=O)[C@H](CC(=O)O)NCCCc1ccc(OC)c(O)c1` [Advantame] (50 µM), 0.94; to `O=C(c1cc(O)c(O)c(O)c1)c1ccc(O)c(O)c1O` [Exifone] (20 µM), 1.
The figure for `COc1cc(N)cn[n+]1-c1ccccc1` [Amezinium metilsulfate] (20 µM) is 1.04; for `CN[C@@H]1[C@@H](O[C@H]2O[C@H](CO)[C@@H](N)[C@H](O)[C@H]2O)OC2C[C@@H](N)[C@@H](O[C@H]3[C@H](O)[C@@H](O)[C@H](N)C[C@@H]3N)OC2[C@@H]1O` (some centres undefined) [Apramycin] (20 µM) it is 0.982.
